The entries come from a sample that favours hits as a whole.
ALOX12 inh – Primary qHTS assay for inhibitors of human arachidonate 12S-lipoxygenase (ALOX12): Round 2. Polyunsaturated fatty acid lipoxygenase ALOX12 (Homo sapiens), P18054. 580,000 tested, 1.1% active. purified 12hLO, xylenol orange hydroperoxide absorbance. Potency, µM (top dose mostly 108 µM), inactives show at the top dose activity change, negative = inhibition, hits mostly inhibitors. AID 1671190, 2021; further: potency means the concentration at half of the fitted maximal effect
Target sequence (P18054 whole entry, looked up): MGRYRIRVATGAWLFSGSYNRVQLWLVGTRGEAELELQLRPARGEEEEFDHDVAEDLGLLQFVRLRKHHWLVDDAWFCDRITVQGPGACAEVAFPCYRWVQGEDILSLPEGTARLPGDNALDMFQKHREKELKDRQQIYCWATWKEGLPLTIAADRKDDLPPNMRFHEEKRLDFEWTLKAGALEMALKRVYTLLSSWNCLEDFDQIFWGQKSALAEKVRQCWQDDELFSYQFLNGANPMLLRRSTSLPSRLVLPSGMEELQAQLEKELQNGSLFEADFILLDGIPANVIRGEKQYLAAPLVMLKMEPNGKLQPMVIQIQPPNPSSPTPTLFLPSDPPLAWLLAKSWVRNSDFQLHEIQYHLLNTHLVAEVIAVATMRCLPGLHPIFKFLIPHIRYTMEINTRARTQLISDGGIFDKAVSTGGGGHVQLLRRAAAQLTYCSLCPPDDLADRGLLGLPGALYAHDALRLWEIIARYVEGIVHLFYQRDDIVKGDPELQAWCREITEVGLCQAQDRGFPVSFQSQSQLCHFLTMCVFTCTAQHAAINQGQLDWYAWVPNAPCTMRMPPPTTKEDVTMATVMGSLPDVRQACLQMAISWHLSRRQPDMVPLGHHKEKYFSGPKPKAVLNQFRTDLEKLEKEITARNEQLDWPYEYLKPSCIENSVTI
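Purified human 12hLO (150 nM final) in 25 mM Hepes, 0.01% Triton X-100, pH 7.0 was preincubated 15 min at room temperature with compound. Then 40 uM arachidonic acid was added, 30 min. Hydroperoxide was read by Fe-XO absorbance ratio 573/405 nm.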
HT1080 IDH1KD tx – qHTS for induction of synthetic lethality in tumor cells producing 2HG: qHTS for the HT-1080-IDH1KD cell line. HT-1080 IDH1 knockdown viability, ATP luminescence, 48 h. Potency, µM (doses to about 46.1 µM), inactives show top-dose activity, negative = toxicity, actives largely listed as cytotoxic. 360,000 tested, 2% active. AID 686971, 2013;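 further: potency means the concentration at half of the fitted maximal effect; 0% = DMSO wells and -100% = cell-free medium wells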
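In this qHTS, HT-1080 cells depleted of IDH1 are exposed for 48 h at 37 °C to compound titrations. Toxicity is scored from CellTiter-Glo luminescence, with DMSO as full viability and medium alone as none.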
IL-1B inflam inh – qHTS for Inhibitors of Inflammasome Signaling: IL-1-beta AlphaLISA Primary Screen; THP-1 LPS/ATP IL-1B secretion, AlphaLISA, 16 h; stronger effect = lower value; activity change, % at 57.5 µM; 360,000 tested, 4.7% active; AID 743279, 2014; in the data active means activity change below about -50%; inconclusive means mostly about -30% to -49%
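THP-1 cells pretreated 1 hr with compounds (up to 57.5 uM final), then stimulated with LPS (250 ng/mL final) plus ATP (1.25 mM final); secreted IL-1B measured by AlphaLISA after 16 hr, decreased signal indicating inhibition.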
HT1080-NT tox – qHTS for induction of synthetic lethality in tumor cells producing 2HG: qHTS for the HT-1080-NT fibrosarcoma cell line; 360,000 tested, 1.6% active; HT-1080-NT fibrosarcoma viability, CellTiter-Glo ATP luminescence, 48 h; Potency, µM (titrated, usually from 46.1 µM), for the others: at the top dose activity, negative = less viability, usual class: cytotoxic;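 further: NT is the 2HG producing partner of a matched IDH1 knockdown line; potency means the concentration at half of the fitted maximal effect; 0% = DMSO-treated cells and -100% = media-only wells without cells; nearly all actives have a fitted effect of over 55% in size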
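Fibrosarcoma NT cells, 750 per well in 5% FBS RPMI, were exposed to compound for 48 hours. Viability: CellTiter-Glo luminescence.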
DT40 TDP1 CPT – qHTS for Inhibitors of human tyrosyl-DNA phosphodiesterase 1 (TDP1): qHTS in cells in presence of CPT | chicken DT40 Tdp1-/-;hTDP1 cells + 20 nM CPT, ATP luminescence, 48 h | Potency, µM (doses to about 46.2 µM), inactives show at the top dose activity change, negative = growth inhibition, usual class: inhibitors | 420,000 tested, 12% active; further: potency means the concentration at half of the fitted maximal effect; nearly all actives have a fitted effect of over 55% in size
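Chicken DT40 Tdp1-/- cells complemented with human TDP1, 400 cells/well, exposed to compounds plus 20 nM camptothecin for at least 48 h at 37 C; viability read as ATP content by CellTiter-Glo luminescence.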
DT40 TDP1 no CPT – qHTS for Inhibitors of human tyrosyl-DNA phosphodiesterase 1 (TDP1): qHTS in cells in absence of CPT. DT40 Tdp1-/- hTDP1 cells, no CPT, ATP luminescence, 48 h. Potency, µM (doses to about 46.2 µM), for inactives: at the top dose activity change, negative = growth inhibition, most hits filed as inhibitors. 420,000 tested, 15% active; further: potency means the concentration at half of the fitted maximal effect; nearly all actives have a fitted effect of over 55% in size
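Cells were dispensed at 400 per well, compounds added by pin tool, plates incubated ≥48 hr at 37 °C, then CellTiter-Glo added for 30 min at room temperature before luminescence reading. Line: DT40 Tdp1-/- complemented with hTDP1; camptothecin omitted.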
The depositor's hits bear a star; ? = inconclusive; . = no result given; [ ] = another dose, or the depositor's remark. Unless noted, the call rests on the fitted dose curve; in most records, active means well fitted curve in the direction sought with a large enough effect; inconclusive means small, poorly fitted or top-dose-only effect, or another doubt; inactive means no such curve, though single readings can be large; an effect the other way counts as inactive or inconclusive. Unless noted, on the % scale 0 is the no-effect control and ±100 the full control effect.

SMILES	ALOX12 inh	HT1080 IDH1KD tx	IL-1B inflam inh	HT1080-NT tox	DT40 TDP1 CPT	DT40 TDP1 no CPT
CCCS(=O)(=O)N1CCC(c2noc(-c3ccncc3)n2)C1 (stereo unspecified)	30%	.	.	.	.	.
OC[C@@H]1CN(Cc2ccc(Cl)cc2)C[C@H](n2cnc3c(N4CCN(c5ccccc5)CC4)ncnc32)O1	-24%	16µM*	-18	18µM*	?	18µM*
CCCCn1cnc2c(c1=O)c1nc3ccccc3nc1n2Cc1ccc2c(c1)OCO2	7.9µM*	18%	15	10%	?	-14%
COc1ccc(-c2ccc(C)cc2)cc1[C@H]1[C@@H]2C=CCC[C@@]2(C)C(=O)N1Cc1ccccc1	-26%	?	4	?	?	?
COc1ccc(C2=C(C)CC(c3ccccc3)NC2=O)cc1OC (stereo unspecified)	26%	.	.	.	.	.
COc1ccc(CCN2CCC(Nc3nc4ccccc4n3Cc3ccc(F)cc3)CC2)cc1	?	8.2µM*	-67*	15µM*	15µM*	7.3µM*
COc1ccc(/C=N/NC(=O)c2ccn[nH]2)cc1COc1ccc([N+](=O)[O-])c(C)c1	77%	?	?	?	?	?
CCNc1nc(NC(C)(C)C)nc(Oc2ccc(=O)n(-c3ccccc3)n2)n1	18%	-5%	17	-13%	16µM*	21µM*
COc1ccc2c(c1)CCc1c(C(=O)N3CC4(C)CC3CC(C)(C)C4)noc1-2 (stereo unspecified)	10%	?	-22	?	16µM*	?
O=S(=O)(c1ccccc1)n1nc(-c2ccc(Cl)cc2)nc1NCc1ccccc1	1%	.	.	.	?	16µM*
O=C(CSc1ccc(F)cc1)Nc1ccc(Br)cc1	-12%	-5%	0	2%	-30%	18µM*
Fc1ccc(-c2cnc3n2C[C@H](CNCc2ccc4c(c2)OCO4)OC3)cc1	22µM*	.	.	.	.	.
COC(=O)CCC(=O)OC1(C)C(=O)C2=CN(CCCOC(C)C)C(c3ccc(OC)cc3)=CC2=C(Br)C1=O (stereo unspecified)	.	-11%	-1	-3%	18µM*	16µM*
Cc1ccc(Nc2nc(CSc3nnc(-c4cccnc4)n3-c3ccccc3C)cs2)cc1	-20%	-15%	?	-10%	15µM*	15µM*
COCc1ccc2c(c1)c(OC(C)(C)C(=O)NC1CCC(O)CC1)nn2CCC(C)C (stereo unspecified)	10%[176 µM]	.	.	.	.	.
Cc1c(F)cccc1NC(=O)N1CCCC(c2noc(COc3ccccc3F)n2)C1 (stereo unspecified)	11%	.	.	.	.	.
CCC(CC)NCc1ccc2c(c1)c1ccccc1n2CC	0%	-11%	-54*	-20%	18µM*	26µM*
Clc1ccc(CNC[C@H]2Cn3c(-c4cccc(Cl)c4)cnc3CO2)cc1	-43%[176 µM]	.	.	.	.	.
O=C(CSc1nnc(-c2ccccc2F)n1-c1ccccc1)NC(=O)NCc1ccccc1	0%	.	.	.	.	.
CCn1ncc(CN2C[C@@H](CO)[C@H](NC(=O)c3ccccc3)C2)c1C	35%	.	.	.	.	.
COc1ccc(/C=C2/Sc3ccc(C(=O)NCCCN4CCOCC4)cc3NC2=O)cc1OC	-3%	21µM*	43	?	4.6µM*	2.6µM*
COc1ccc(N2C[C@H](CSC)[C@@H](CC(=O)Nc3ccccc3)C2=O)cc1	?	6%	48	-3%	-17%	?
CCC1CN(C(=O)N2CCC(C(=O)NCCCc3ccccc3)CC2)c2cc(C)ccc2O1 (stereo unspecified)	-4%	.	.	.	?	13µM*
Cc1c(OCC(=O)OC(C)C)ccc2c(-c3ccccc3)cc(=O)oc12	-26%	.	.	.	.	.
Cn1ccnc1CN(C1CC1)S(=O)(=O)c1cccc(Cl)c1F	-1%	.	.	.	.	.
SMILES	ALOX12 inh	HT1080 IDH1KD tx	IL-1B inflam inh	HT1080-NT tox	DT40 TDP1 CPT	DT40 TDP1 no CPT
O=C(Nc1cccc(C(=O)OCc2cc(=O)n3c4c(sc3n2)CCCC4)c1)c1ccccc1	-19%	.	.	.	?	16µM*
Cc1nnnn1/C(=C\c1ccccc1)C(=O)OCC(=O)NC(C)(C)C	-6%	?	-5	-21%	16µM*	10µM*
COC(=O)c1[nH]c2ccc(C)cc2c1NC(=O)CN1CCN(c2ccc(F)cc2)CC1	0%	4%	-6	0%	11µM*	16µM*
CCNc1c(NC(=O)c2ccccc2Br)c(=O)oc2ccccc12	0%	.	.	.	.	.
C[N+]1=C(/C=C/Nc2ccccc2Cl)C(C)(C)c2ccccc21	?	-11%	-6	-3%	23µM*	12µM*
O=[N+]([O-])c1ccc(/C=C/c2ccc3cccc([N+](=O)[O-])c3n2)cc1	-29%	?	-3	-22%	-24%	?
CCCCCCCCCCCCCCC	0%[176 µM]	.	.	.	.	.
Nc1sc(-c2ccccc2)cc1-c1n[nH]c(=S)n1C1CCCCC1	0%	1.5µM*	29	3.7µM*	16µM*	2.6µM*
Cc1ccccc1-c1[nH]nc2ncc(-c3ccsc3)nc12	16%[176 µM]	.	.	.	.	.
COc1ccc(NC(=O)Nc2ccc(F)c(Cl)c2)cc1	-8%	-7%	-1	1%	?	16µM*
